From PMC12701074

Experiments:
Experiment in all cases: cross-linking mass spectrometry
MT-ND3 = MT-ND3 (UniProt P03897); settings: in cells
PPIA = PPIA (UniProt P62937); settings: SIA, in cells
VIM = VIM (UniProt P08670); settings: in cells
PDIA3 = PDIA3 (UniProt P30101); settings: SBAP, in cells
PMPCA = PMPCA (UniProt Q10713); settings: SBAP;SIAB, in cells
NDUFA5 = NDUFA5 (UniProt Q16718); settings: SBAP;SIAB, in cells
NAA15 = NAA15 (UniProt Q9BXJ9); settings: SBAP;SIAB, in cells
PKM = PKM (UniProt P14618); settings: SBAP, in cells
RABGGTA = RABGGTA (UniProt Q92696); settings: SIAB, in cells
PGK2 = PGK2 (UniProt P07205); settings: SIA, in cells
PRPF19 = PRPF19 (UniProt Q9UMS4); settings: SBAP, in cells
PLS3 = PLS3 (UniProt P13797); settings: SIAB, in cells
RPL14 = RPL14 (UniProt P50914); settings: SIA, in cells
RPS11 = RPS11 (UniProt P62280); settings: SIA, in cells
RPS3A = RPS3A (UniProt P61247); settings: SIA, in cells
RPS6 = RPS6 (UniProt P62753); settings: SIA, in cells
RPL18A = RPL18A (UniProt Q02543); settings: SBAP, in cells
RPL24 = RPL24 (UniProt P83731); settings: SIA, in cells
RPS16 = RPS16 (UniProt P62249); settings: SIA, in cells
RPL32 = RPL32 (UniProt P62910); settings: SBAP, in cells
RPL36 = RPL36 (UniProt Q9Y3U8); settings: SBAP;SIA, in cells
RPL7A = RPL7A (UniProt P62424); settings: SIA, in cells
RPS15A = RPS15A (UniProt P62244); settings: SIA, in cells
RPS2 = RPS2 (UniProt P15880); settings: SIA, in cells
RPS8 = RPS8 (UniProt P62241); settings: SIA, in cells
RRP1B = RRP1B (UniProt Q14684); settings: SIA, in cells
RTRAF = RTRAF (UniProt Q9Y224); settings: SIAB, in cells
Chain of RTRAF (Q9Y224 whole entry): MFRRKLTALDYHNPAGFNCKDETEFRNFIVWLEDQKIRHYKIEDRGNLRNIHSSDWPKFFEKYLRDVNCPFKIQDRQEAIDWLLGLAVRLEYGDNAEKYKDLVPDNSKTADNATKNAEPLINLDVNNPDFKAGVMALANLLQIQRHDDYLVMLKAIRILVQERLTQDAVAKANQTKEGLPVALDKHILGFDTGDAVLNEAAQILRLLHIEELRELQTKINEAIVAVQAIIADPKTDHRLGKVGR

Chain of VIM (P08670 whole entry): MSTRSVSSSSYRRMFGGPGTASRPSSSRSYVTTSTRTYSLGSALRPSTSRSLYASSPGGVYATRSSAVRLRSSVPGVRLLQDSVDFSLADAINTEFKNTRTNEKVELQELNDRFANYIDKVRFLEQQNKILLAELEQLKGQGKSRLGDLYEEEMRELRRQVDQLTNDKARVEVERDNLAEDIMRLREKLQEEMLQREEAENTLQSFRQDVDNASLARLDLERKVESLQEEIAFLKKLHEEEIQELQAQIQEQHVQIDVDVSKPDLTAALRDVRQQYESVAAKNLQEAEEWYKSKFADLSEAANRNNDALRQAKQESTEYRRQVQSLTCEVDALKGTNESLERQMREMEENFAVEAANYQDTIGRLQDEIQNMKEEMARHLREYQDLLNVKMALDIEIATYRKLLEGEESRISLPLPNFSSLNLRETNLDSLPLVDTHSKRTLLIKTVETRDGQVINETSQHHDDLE
Chain of NEFM, P07197 (P07197 whole entry): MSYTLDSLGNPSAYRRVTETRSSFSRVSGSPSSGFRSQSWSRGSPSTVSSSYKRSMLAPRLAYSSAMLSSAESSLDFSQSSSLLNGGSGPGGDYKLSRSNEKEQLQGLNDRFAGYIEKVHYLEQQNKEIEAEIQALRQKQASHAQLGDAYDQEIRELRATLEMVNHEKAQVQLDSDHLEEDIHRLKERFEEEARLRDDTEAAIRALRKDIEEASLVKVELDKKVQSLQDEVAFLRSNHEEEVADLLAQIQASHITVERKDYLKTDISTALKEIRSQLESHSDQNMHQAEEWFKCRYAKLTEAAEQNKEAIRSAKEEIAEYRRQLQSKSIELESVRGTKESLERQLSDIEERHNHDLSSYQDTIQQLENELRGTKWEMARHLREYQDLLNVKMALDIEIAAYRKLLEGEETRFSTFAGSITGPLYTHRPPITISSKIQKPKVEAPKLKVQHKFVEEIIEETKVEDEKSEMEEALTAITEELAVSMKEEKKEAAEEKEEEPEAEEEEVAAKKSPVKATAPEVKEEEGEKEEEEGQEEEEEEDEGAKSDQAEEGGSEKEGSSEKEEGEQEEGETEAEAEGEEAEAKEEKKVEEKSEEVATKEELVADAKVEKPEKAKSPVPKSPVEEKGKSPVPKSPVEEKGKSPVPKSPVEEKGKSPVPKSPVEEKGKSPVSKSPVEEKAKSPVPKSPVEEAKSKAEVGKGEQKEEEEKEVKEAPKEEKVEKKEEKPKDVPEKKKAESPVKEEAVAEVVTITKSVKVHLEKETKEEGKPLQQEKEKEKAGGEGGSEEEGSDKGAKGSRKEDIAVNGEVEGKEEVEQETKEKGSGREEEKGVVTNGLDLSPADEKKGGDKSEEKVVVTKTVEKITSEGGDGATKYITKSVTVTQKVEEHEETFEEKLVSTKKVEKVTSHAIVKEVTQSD
Chain of PPIA (P62937 whole entry): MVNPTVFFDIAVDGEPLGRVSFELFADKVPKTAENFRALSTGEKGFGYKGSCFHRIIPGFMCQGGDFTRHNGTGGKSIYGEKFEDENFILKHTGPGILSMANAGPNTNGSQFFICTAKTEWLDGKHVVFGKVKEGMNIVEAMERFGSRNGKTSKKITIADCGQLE
Chain of MT-ND3 (P03897 whole entry): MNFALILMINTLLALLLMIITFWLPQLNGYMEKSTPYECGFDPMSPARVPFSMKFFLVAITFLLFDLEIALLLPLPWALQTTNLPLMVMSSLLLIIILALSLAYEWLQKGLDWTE
Chain of LCP1, P13796 (P13796 whole entry): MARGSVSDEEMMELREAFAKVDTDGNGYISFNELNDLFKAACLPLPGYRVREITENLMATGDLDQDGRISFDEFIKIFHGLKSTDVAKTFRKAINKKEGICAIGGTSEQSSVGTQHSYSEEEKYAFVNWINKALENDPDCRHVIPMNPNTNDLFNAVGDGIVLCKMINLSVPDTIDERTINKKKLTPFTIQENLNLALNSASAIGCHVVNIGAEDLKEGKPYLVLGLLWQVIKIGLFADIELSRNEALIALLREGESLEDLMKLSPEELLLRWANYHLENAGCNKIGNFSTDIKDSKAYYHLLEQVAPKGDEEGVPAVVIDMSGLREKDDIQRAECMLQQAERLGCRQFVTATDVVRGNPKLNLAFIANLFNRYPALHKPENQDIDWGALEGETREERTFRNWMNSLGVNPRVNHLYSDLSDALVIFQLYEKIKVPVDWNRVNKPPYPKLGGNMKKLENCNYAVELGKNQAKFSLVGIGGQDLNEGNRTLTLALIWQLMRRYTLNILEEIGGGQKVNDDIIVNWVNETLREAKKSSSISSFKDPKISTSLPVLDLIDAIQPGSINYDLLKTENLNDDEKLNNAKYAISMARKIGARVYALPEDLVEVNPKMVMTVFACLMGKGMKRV
Chain of NDUFA10, O95299 (O95299 whole entry): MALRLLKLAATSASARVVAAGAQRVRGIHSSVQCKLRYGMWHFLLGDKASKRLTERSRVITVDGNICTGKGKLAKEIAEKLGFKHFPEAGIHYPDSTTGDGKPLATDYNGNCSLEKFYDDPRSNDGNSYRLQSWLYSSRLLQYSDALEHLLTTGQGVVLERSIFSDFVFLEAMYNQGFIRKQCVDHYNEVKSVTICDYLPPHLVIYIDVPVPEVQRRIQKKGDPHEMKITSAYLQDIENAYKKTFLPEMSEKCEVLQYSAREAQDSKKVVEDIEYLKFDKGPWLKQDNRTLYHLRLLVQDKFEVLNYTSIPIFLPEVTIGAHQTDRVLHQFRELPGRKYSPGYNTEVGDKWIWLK
Chain of NDUFS2, O75306 (O75306 whole entry): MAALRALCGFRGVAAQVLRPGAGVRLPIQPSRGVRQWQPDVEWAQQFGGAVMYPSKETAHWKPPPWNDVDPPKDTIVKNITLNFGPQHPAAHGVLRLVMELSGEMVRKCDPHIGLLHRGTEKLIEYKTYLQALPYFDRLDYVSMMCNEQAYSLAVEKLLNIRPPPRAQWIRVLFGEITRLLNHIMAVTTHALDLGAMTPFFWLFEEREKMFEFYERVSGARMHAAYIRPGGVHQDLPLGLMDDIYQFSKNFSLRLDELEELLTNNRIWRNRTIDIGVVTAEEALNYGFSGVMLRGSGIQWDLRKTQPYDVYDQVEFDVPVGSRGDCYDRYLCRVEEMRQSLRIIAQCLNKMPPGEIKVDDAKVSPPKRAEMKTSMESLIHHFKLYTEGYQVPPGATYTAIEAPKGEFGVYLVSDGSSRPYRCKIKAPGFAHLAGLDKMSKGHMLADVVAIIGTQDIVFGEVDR
Chain of PRPF19 (Q9UMS4 whole entry): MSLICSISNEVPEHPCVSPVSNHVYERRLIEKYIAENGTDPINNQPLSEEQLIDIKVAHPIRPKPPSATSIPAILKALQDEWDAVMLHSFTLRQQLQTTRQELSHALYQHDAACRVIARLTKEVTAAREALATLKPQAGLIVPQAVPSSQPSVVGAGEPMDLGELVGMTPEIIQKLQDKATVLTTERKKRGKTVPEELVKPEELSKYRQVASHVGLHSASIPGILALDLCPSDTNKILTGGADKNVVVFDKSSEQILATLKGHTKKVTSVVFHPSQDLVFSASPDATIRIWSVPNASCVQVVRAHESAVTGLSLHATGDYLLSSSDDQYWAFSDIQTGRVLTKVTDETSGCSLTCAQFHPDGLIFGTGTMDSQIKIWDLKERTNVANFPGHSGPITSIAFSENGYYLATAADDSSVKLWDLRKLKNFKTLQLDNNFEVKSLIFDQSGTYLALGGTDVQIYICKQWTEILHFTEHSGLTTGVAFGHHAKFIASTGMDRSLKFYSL
Chain of PGK2 (P07205 whole entry): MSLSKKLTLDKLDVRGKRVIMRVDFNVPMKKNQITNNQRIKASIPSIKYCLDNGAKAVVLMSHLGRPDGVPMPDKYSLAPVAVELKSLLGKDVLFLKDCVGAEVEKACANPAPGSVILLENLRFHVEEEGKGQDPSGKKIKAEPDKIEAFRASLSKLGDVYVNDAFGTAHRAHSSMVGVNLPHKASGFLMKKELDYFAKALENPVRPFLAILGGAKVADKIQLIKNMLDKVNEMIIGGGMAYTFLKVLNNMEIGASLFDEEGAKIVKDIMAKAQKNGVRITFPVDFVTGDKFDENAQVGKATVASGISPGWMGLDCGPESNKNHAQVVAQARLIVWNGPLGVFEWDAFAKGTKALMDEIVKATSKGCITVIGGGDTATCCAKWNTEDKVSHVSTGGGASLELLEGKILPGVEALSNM
Chain of PGK1, P00558 (P00558 whole entry): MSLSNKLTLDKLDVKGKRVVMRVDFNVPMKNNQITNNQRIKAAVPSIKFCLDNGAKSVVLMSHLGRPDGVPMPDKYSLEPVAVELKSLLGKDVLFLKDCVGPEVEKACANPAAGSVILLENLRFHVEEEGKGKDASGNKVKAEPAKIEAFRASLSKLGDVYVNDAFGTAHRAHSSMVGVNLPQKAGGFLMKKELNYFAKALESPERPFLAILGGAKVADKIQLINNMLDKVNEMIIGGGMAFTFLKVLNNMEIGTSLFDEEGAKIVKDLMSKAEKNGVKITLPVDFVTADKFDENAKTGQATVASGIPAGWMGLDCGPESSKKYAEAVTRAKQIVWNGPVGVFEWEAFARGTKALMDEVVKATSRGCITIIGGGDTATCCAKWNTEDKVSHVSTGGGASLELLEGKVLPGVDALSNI
Chain of NAA10, P41227 (P41227 whole entry): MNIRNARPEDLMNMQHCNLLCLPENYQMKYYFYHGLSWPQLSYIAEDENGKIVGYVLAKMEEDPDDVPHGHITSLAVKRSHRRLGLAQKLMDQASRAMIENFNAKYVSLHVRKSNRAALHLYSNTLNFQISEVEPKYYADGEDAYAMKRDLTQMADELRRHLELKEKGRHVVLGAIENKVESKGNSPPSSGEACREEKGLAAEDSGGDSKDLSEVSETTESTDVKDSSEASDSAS

Substance: NDUFS7, O75251
- cross-linked residues (MT-ND3; SIA;SIAB): K136 - C39

Substance: NEFM, P07197
- cross-linked residues (PPIA): K223 - C115
- cross-linked residues (VIM; SBAP;SIA;SIAB): K223 - C328
- cross-linked residues (VIM; SIA): K208 - C328
- cross-linked residues (VIM; SIA;SIAB): K53 - C328

Substance: CALR, P27797
- cross-linked residues (PDIA3): C105 - K129

Substance: GTF2E1, P29083
- cross-linked residues (PPIA): K53 - C115

Substance: PMPCB, O75439
- cross-linked residues (PMPCA): K148 - C466

Substance: NDUFA10, O95299
- cross-linked residues (NDUFA5): K277 - C17

Substance: NAA10, P41227
- cross-linked residues (NAA15): K165 - C214

Substance: AP3B1, O00203
- cross-linked residues (PKM): K386 - C49

Substance: RABGGTB, P53611
- cross-linked residues (RABGGTA): C40 - K26

Substance: PGK1, P00558
- cross-linked residues (PGK2): C108 - K30

Substance: RIC8A, Q9NPQ8
- cross-linked residues (PRPF19): C341 - K266

Substance: NDUFS2, O75306
- cross-linked residues (MT-ND3; SBAP): K78 - C39

Substance: LCP1, P13796
- cross-linked residues (PLS3): C101 - K91

Substance: H1-3, P16402
- cross-linked residues (RPL14): K169 - C42
- cross-linked residues (RPS11): K194 - C116
- cross-linked residues (RPS3A): K141 - C96
- cross-linked residues (RPS6): K169 - C12

Substance: APAF1, O14727
- cross-linked residues (RPL18A): K680 - C109

Substance: NCL, P19338
- cross-linked residues (RPL24): K220 - C36
- cross-linked residues (RPS16): K116 - C25

Substance: ABCB1, P08183
- cross-linked residues (RPL32): K285 - C96

Substance: SERBP1, Q8NC51
- cross-linked residues (RPL36): C11 - K35

Substance: LRP5, O75197
- cross-linked residues (RPL7A): C1343 - K217

Substance: PSMD3, O43242
- cross-linked residues (RPS15A): K315 - C30
- cross-linked residues (RPS2): K315 - C182

Substance: AIFM1, O95831
- cross-linked residues (RPS16): K13 - C25

Substance: GPI, P06744
- cross-linked residues (RPS2): K128 - C182

Substance: NVL, O15381
- cross-linked residues (RPS8): C448 - K157

Substance: NPM1, P06748
- cross-linked residues (RRP1B): K32 - C583

Substance: FAM98A, Q8NCA5
- cross-linked residues (RTRAF): K248 - C19
